# Key:
# Assay in all cases: cell viability of combination (% of vehicle); higher = less cytotoxic
# Details in all cases: 1 µM; 72 h; partner dose: 10 nM
# HCI01 = tested on: HCI01 (cells of a triple-negative basal-like breast cancer xenograft)
# Description: (§1)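 PDX cells were treated for 72 h with each drug at 1 µM plus carfilzomib (10 nM; 100 nM for WHIM2). Luciferase viability is expressed as percent of vehicle.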
# UCD52 = tested on: UCD52 (cells of a triple-negative basal-like breast cancer xenograft)
# Description: as §1
# WHIM30 = tested on: WHIM30 (cells of a triple-negative basal-like breast cancer xenograft)
# Description: as §1
Compound,cell viability of combination (HCI01),cell viability of combination (UCD52),cell viability of combination (WHIM30)
C=CC(=O)N1CCC(Oc2cc3c(Nc4ccc(Cl)c(Cl)c4F)ncnc3cc2OC)CC1 [Poziotinib] + CC(C)C[C@H](NC(=O)[C@H](CCc1ccccc1)NC(=O)CN1CCOCC1)C(=O)N[C@@H](Cc1ccccc1)C(=O)N[C@@H](CC(C)C)C(=O)[C@@]1(C)CO1 [Carfilzomib],52.8,28.9,–
CC[C@@]1(O)C(=O)OCc2c1cc1n(c2=O)Cc2cc3c(CN(C)C)c(O)ccc3nc2-1 [Topotecan] + CC(C)C[C@H](NC(=O)[C@H](CCc1ccccc1)NC(=O)CN1CCOCC1)C(=O)N[C@@H](Cc1ccccc1)C(=O)N[C@@H](CC(C)C)C(=O)[C@@]1(C)CO1 [Carfilzomib],56.9,57.9,–
O=C(NN=Cc1ccc([N+](=O)[O-])o1)c1ccc(O)cc1 [Nifuroxazide] + CC(C)C[C@H](NC(=O)[C@H](CCc1ccccc1)NC(=O)CN1CCOCC1)C(=O)N[C@@H](Cc1ccccc1)C(=O)N[C@@H](CC(C)C)C(=O)[C@@]1(C)CO1 [Carfilzomib],72.2,57.6,–
Cl.OC(c1cc(C(F)(F)F)nc2c(C(F)(F)F)cccc12)C1CCCCN1 (stereo not drawn) [Mefloquine hydrochloride] + CC(C)C[C@H](NC(=O)[C@H](CCc1ccccc1)NC(=O)CN1CCOCC1)C(=O)N[C@@H](Cc1ccccc1)C(=O)N[C@@H](CC(C)C)C(=O)[C@@]1(C)CO1 [Carfilzomib],82.9,51.6,–
Cl.Clc1ccccc1CN1CCc2sccc2C1 [Ticlopidine HCl] + CC(C)C[C@H](NC(=O)[C@H](CCc1ccccc1)NC(=O)CN1CCOCC1)C(=O)N[C@@H](Cc1ccccc1)C(=O)N[C@@H](CC(C)C)C(=O)[C@@]1(C)CO1 [Carfilzomib],78.4,58.7,–
CC(C)COc1ccc(CNC(=O)N(Cc2ccc(F)cc2)C2CCN(C)CC2)cc1 [Pimavanserin] + CC(C)C[C@H](NC(=O)[C@H](CCc1ccccc1)NC(=O)CN1CCOCC1)C(=O)N[C@@H](Cc1ccccc1)C(=O)N[C@@H](CC(C)C)C(=O)[C@@]1(C)CO1 [Carfilzomib],76.1,62.4,–
CC(C)C(=O)OCC(=O)[C@@]12O[C@H](C3CCCCC3)O[C@@H]1C[C@H]1[C@@H]3CCC4=CC(=O)C=C[C@]4(C)[C@H]3[C@@H](O)C[C@@]12C [Ciclesonide] + CC(C)C[C@H](NC(=O)[C@H](CCc1ccccc1)NC(=O)CN1CCOCC1)C(=O)N[C@@H](Cc1ccccc1)C(=O)N[C@@H](CC(C)C)C(=O)[C@@]1(C)CO1 [Carfilzomib],108,88.6,–
CC1(C)CCC(c2ccc(Cl)cc2)=C(CN2CCN(c3ccc(C(=O)NS(=O)(=O)c4ccc(NC(CCN5CCOCC5)CSc5ccccc5)c(S(=O)(=O)C(F)(F)F)c4)cc3)CC2)C1 (stereo not drawn) [ABT-263 (Navitoclax)] + CC(C)C[C@H](NC(=O)[C@H](CCc1ccccc1)NC(=O)CN1CCOCC1)C(=O)N[C@@H](Cc1ccccc1)C(=O)N[C@@H](CC(C)C)C(=O)[C@@]1(C)CO1 [Carfilzomib],47,31.8,–
CNCCCC12CCC(c3ccccc31)c1ccccc12.Cl [Maprotiline HCl] + CC(C)C[C@H](NC(=O)[C@H](CCc1ccccc1)NC(=O)CN1CCOCC1)C(=O)N[C@@H](Cc1ccccc1)C(=O)N[C@@H](CC(C)C)C(=O)[C@@]1(C)CO1 [Carfilzomib],76.5,55.5,–
Br.Cc1ccc(Sc2ccccc2N2CCNCC2)c(C)c1 + CC(C)C[C@H](NC(=O)[C@H](CCc1ccccc1)NC(=O)CN1CCOCC1)C(=O)N[C@@H](Cc1ccccc1)C(=O)N[C@@H](CC(C)C)C(=O)[C@@]1(C)CO1 [Carfilzomib],98.3,50.8,–
COC(=O)NC(C(=O)NC(Cc1ccccc1)C(O)CN(Cc1ccc(-c2ccccn2)cc1)NC(=O)C(NC(=O)OC)C(C)(C)C)C(C)(C)C (stereo not drawn) [Atazanavir] + CC(C)C[C@H](NC(=O)[C@H](CCc1ccccc1)NC(=O)CN1CCOCC1)C(=O)N[C@@H](Cc1ccccc1)C(=O)N[C@@H](CC(C)C)C(=O)[C@@]1(C)CO1 [Carfilzomib],79.8,63.2,–
Cl.Fc1ccc(C2CCNCC2COc2ccc3c(c2)OCO3)cc1 (stereo not drawn) [Paroxetine HCl] + CC(C)C[C@H](NC(=O)[C@H](CCc1ccccc1)NC(=O)CN1CCOCC1)C(=O)N[C@@H](Cc1ccccc1)C(=O)N[C@@H](CC(C)C)C(=O)[C@@]1(C)CO1 [Carfilzomib],90.8,54.7,–
Clc1ccc(CSC(Cn2ccnc2)c2ccc(Cl)cc2Cl)cc1.O=[N+]([O-])O (stereo not drawn) [Sulconazole Nitrate] + CC(C)C[C@H](NC(=O)[C@H](CCc1ccccc1)NC(=O)CN1CCOCC1)C(=O)N[C@@H](Cc1ccccc1)C(=O)N[C@@H](CC(C)C)C(=O)[C@@]1(C)CO1 [Carfilzomib],93.5,62.1,–
COCCOC(=O)C1=C(C)NC(C)=C(C(=O)OCC=Cc2ccccc2)C1c1cccc([N+](=O)[O-])c1 (stereo not drawn) [Cilnidipine] + CC(C)C[C@H](NC(=O)[C@H](CCc1ccccc1)NC(=O)CN1CCOCC1)C(=O)N[C@@H](Cc1ccccc1)C(=O)N[C@@H](CC(C)C)C(=O)[C@@]1(C)CO1 [Carfilzomib],104,63.2,–
CSc1ccc2c(c1)N(CCC1CCCCN1C)c1ccccc1S2.Cl (stereo not drawn) [Thioridazine HCl] + CC(C)C[C@H](NC(=O)[C@H](CCc1ccccc1)NC(=O)CN1CCOCC1)C(=O)N[C@@H](Cc1ccccc1)C(=O)N[C@@H](CC(C)C)C(=O)[C@@]1(C)CO1 [Carfilzomib],77.7,64.4,17.7
CC1CC(=O)NN=C1c1ccc(NN=C(C#N)C#N)cc1 (stereo not drawn) [Levosimendan] + CC(C)C[C@H](NC(=O)[C@H](CCc1ccccc1)NC(=O)CN1CCOCC1)C(=O)N[C@@H](Cc1ccccc1)C(=O)N[C@@H](CC(C)C)C(=O)[C@@]1(C)CO1 [Carfilzomib],74.1,61.5,–
CCOc1nc2cccc(C(=O)OC(C)OC(=O)OC3CCCCC3)c2n1Cc1ccc(-c2ccccc2-c2nn[nH]n2)cc1 (stereo not drawn) [Candesartan Cilexetil] + CC(C)C[C@H](NC(=O)[C@H](CCc1ccccc1)NC(=O)CN1CCOCC1)C(=O)N[C@@H](Cc1ccccc1)C(=O)N[C@@H](CC(C)C)C(=O)[C@@]1(C)CO1 [Carfilzomib],77.5,61.4,18.9
Nc1ncn(C2OC(CO)C(O)C2O)c(=O)n1 (stereo not drawn) [5-Azacytidine] + CC(C)C[C@H](NC(=O)[C@H](CCc1ccccc1)NC(=O)CN1CCOCC1)C(=O)N[C@@H](Cc1ccccc1)C(=O)N[C@@H](CC(C)C)C(=O)[C@@]1(C)CO1 [Carfilzomib],75.9,68.2,–
COc1cc2c(Oc3ccc4[nH]c(C)cc4c3F)ncnc2cc1OCCCN1CCCC1 [Cediranib (AZD217)] + CC(C)C[C@H](NC(=O)[C@H](CCc1ccccc1)NC(=O)CN1CCOCC1)C(=O)N[C@@H](Cc1ccccc1)C(=O)N[C@@H](CC(C)C)C(=O)[C@@]1(C)CO1 [Carfilzomib],80.6,31.6,11.6
CCc1oc2ccccc2c1C(=O)c1cc(Br)c(O)c(Br)c1 [Benzbromarone] + CC(C)C[C@H](NC(=O)[C@H](CCc1ccccc1)NC(=O)CN1CCOCC1)C(=O)N[C@@H](Cc1ccccc1)C(=O)N[C@@H](CC(C)C)C(=O)[C@@]1(C)CO1 [Carfilzomib],84.6,63.1,20.1
COc1ccc2cc1Oc1ccc(cc1)CC1c3c(cc4c(c3Oc3cc5c(cc3OC)CCN(C)C5C2)OCO4)CCN1C (stereo not drawn) [Cepharanthine] + CC(C)C[C@H](NC(=O)[C@H](CCc1ccccc1)NC(=O)CN1CCOCC1)C(=O)N[C@@H](Cc1ccccc1)C(=O)N[C@@H](CC(C)C)C(=O)[C@@]1(C)CO1 [Carfilzomib],76.2,45.8,–
Oc1c(Cl)cc(Cl)c2cccnc12 [Chloroxine] + CC(C)C[C@H](NC(=O)[C@H](CCc1ccccc1)NC(=O)CN1CCOCC1)C(=O)N[C@@H](Cc1ccccc1)C(=O)N[C@@H](CC(C)C)C(=O)[C@@]1(C)CO1 [Carfilzomib],79.4,62.4,19
CCc1cnn2c(NCc3ccc[n+]([O-])c3)cc(N3CCCCC3CCO)nc12 (stereo not drawn) + CC(C)C[C@H](NC(=O)[C@H](CCc1ccccc1)NC(=O)CN1CCOCC1)C(=O)N[C@@H](Cc1ccccc1)C(=O)N[C@@H](CC(C)C)C(=O)[C@@]1(C)CO1 [Carfilzomib],33.6,23.7,–
COc1cc(C(=O)O)ccc1NC(=O)C1NC(CC(C)(C)C)C(C#N)(c2ccc(Cl)cc2F)C1c1cccc(Cl)c1F (stereo not drawn) + CC(C)C[C@H](NC(=O)[C@H](CCc1ccccc1)NC(=O)CN1CCOCC1)C(=O)N[C@@H](Cc1ccccc1)C(=O)N[C@@H](CC(C)C)C(=O)[C@@]1(C)CO1 [Carfilzomib],79.1,62.7,–

# — the supplement of paper PMC6992640
